Results reported in ChEMBL document CHEMBL3988442, “University of Dundee, Small-Polar-MMV Screening Library” (2021).
Among all 48,000 compounds or so, about 13,000 (27%) showed an effect of 50% or more. The list shows a part of the results.

system: Wolbachia pipientis; assay: Anti-Wolbachia Cell-Based Screen; assay type: functional; parameters: scale not given: in the data most compounds retested in dose-response had high values; settings: 5 µM

| Compound | Percent Effect |
| --- | --- |
| COc1cccc(CC(=O)N2CCC(Cc3nnc(SC)n3C)CC2)c1 | 13.49% |
| CNC(=O)[C@@H]1C[C@@H](NC(=O)c2ccc(OC)o2)CN1Cc1sccc1C | 3.708% |
| O=c1[nH]c(C2CCOC2)nc2cc(F)c(F)cc12 (configuration not stated) | -25.67% |
| CN1CCN(Cc2cnc3n2CCN(C(=O)c2ccoc2)C3)CC1 | 1.07% |
| CC(C)c1nc(CN2CCN(Cc3ccccn3)CC2)cs1 | -4.826% |
| CC(NCc1nnc2n1CCCC2)c1nc(C(C)(C)C)no1 (configuration not stated) | 3.435% |
| CCN1CC(C(=O)NCc2nc(C3CCCCC3)no2)CC1=O (configuration not stated) | -30.34% |
| CCn1cc(N)c(C(=O)NCc2cnn(C)c2)n1 | -9.614% |
| COc1ccc(CC(=O)N2CCCCC2Cn2cccn2)cc1 (configuration not stated) | 136.1% |
| CCn1ccnc1CN1CCN(CC(O)Cn2cccn2)CC1 (configuration not stated) | -2.692% |
| CN(C)c1nccc(NCc2cc(-c3ccco3)n[nH]2)n1 | 126.3% |
| Cc1cnn(CCCNC(=O)NC2CCN(CC(F)(F)F)C2=O)c1 (configuration not stated) | -8.389% |
| CC(C)c1cc(CN(C)C(=O)CN2CCNC2=O)no1 | 133% |
| CN(C)C(=O)NCC(=O)N(C)Cc1cc(-c2ccccc2)no1 | 2.31% |
| CN(Cc1cn2c(n1)CN(C(N)=O)CC2)Cc1ccco1 | 9.855% |
| CN(C)C[C@]12COC[C@H]1CN(Cc1ccc3c(c1)OCO3)C2.O=C(O)C(F)(F)F.O=C(O)C(F)(F)F | 103.2% |
| CCN(CC)C(=O)CN1CCCC1C(=O)N(C)C (configuration not stated) | 1.193% |
| CCN(CC)CCSc1nnc(N2CCN(c3ccc(F)cc3)CC2)s1 | 10.77% |
| COC(=O)NC1(C(=O)Nc2ccc(-c3ncc[nH]3)cc2)CCCC1 | 5.421% |
| Cc1nc(N2CCC3(CCCN(C(C)C)C3=O)C2)c2sccc2n1 (configuration not stated) | -8.987% |
| CNC(=O)CN1CC[C@H]2CN(C(=O)c3ccoc3)C[C@H]2C1.O=C(O)C(F)(F)F | 90.52% |
| Cc1cccc2c1nc(CCO)n2-c1ccc(N)nc1 | -17.09% |
| COc1cc(C)cc(C(C(=O)O)N(C)Cc2cnn(C)c2)c1OC (configuration not stated) | -13.95% |
| Cc1cc(C(=O)N2CCCC3(COCCN(c4ccccc4)C3)C2)[nH]n1 (configuration not stated) | -3.26% |
| Cc1cccnc1NCCNC(=O)[C@H]1CNC[C@@H](C(=O)N2CCCC2)C1 | 2.912% |
| CC(=O)NCC1CCCN(C(=O)Cc2c(C)noc2C)C1 (configuration not stated) | 118.6% |

| Compound | Percent Effect |
| --- | --- |
| Cc1cnn(Cc2ccc(NC(=O)N[C@@H]3C=C[C@H](CO)C3)cc2)c1 | -14.53% |
| CC(C)=CCC1(CO)CCCN(S(=O)(=O)N2CCCC2)C1 (configuration not stated) | -19.27% |
| COCCN1CCCc2sc(C(=O)NCC3CCCO3)nc21 (configuration not stated) | 104.4% |
| COCCN1CCCC2(CCN(c3cccc(C(F)(F)F)n3)C2)C1=O (configuration not stated) | -1.331% |
| CC(C(=O)Nc1cccc(F)c1)N(C)CCN1CCOCC1 (configuration not stated) | 11.62% |
| COCC1CN(Cc2ccncc2)Cc2nnn(CC3CC3)c21.O=C(O)C(F)(F)F.O=C(O)C(F)(F)F (configuration not stated) | -5.053% |
| CN(C(=O)c1ccc(NC(=O)c2cc[nH]n2)cc1)C1CCCCC1 | -4.101% |
| O=C1CN(Cc2nnc(-c3ccc(Br)cc3)o2)CCN1 | -13.92% |
| Cc1nnc(NC(=O)NC(C)C(=O)NC2CCCC2)s1 (configuration not stated) | -0.7919% |
| O=C(Nc1cnc2n1CCCC2)c1cccc(-n2cnnc2)c1 | -1.722% |
| O=C(c1ccc[nH]1)N1CCc2c(cccc2S(=O)(=O)N2CCOCC2)C1 | 94.62% |
| CCc1cc(O)n2nc(C3CCN(C(=O)c4ccncc4)CC3)cc2n1 | 121.2% |
| O=C(c1coc(CN2CCN(c3ccccc3F)CC2)n1)N1CCCC1 | -9.887% |
| CC(C)Cc1cc(NC(=O)c2cc(Cl)c[nH]2)n(C)n1 | 97.83% |
| O=C1CC(c2cccnc2)C2(CCN(C(=O)N3CCOCC3)CC2)N1 (configuration not stated) | 18.29% |
| c1ccc(N2CCN(Cc3cnc(C4CCCCO4)nc3)CC2)nc1 (configuration not stated) | 112.3% |
| CN(Cc1c(F)cccc1Cl)C(=O)c1cnn(CCN2CCCCC2)c1 | 4.459% |
| CCN1CC[C@@]2(C(=O)N3CCCC3)CCN(S(C)(=O)=O)CC[C@@H]12.O=C(O)C(F)(F)F | -22.27% |
| CS(=O)(=O)N1CC2(CCCN2Cc2ccc(Cl)cc2)Cc2ccccc21 (configuration not stated) | 113.6% |
| Cc1csc(Nc2nccnc2C2CCCN2CC(N)=O)n1 (configuration not stated) | 113.4% |
| COc1cc(N2C[C@H]3OCC[C@H]3[C@H](C(=O)NC3CC3)C2)ncn1 | -4.655% |
| O=C(O)c1cncc(Cc2ccccc2F)c1 | 172.6% |
| CN(Cc1ccccc1)CC(C)(C)NC(=O)c1cnns1 | -3.698% |
| COCC(=O)N1CC[C@H]2C[C@@H](c3nnc(C4CC4)o3)O[C@@H]2C1 | -4.608% |
| CN(C)CCOCc1ncn2c1CN(c1ncc(F)cn1)CCC2.O=C(O)C(F)(F)F | -8.613% |
| Cc1ccc(C(O)CN2CCN(Cc3nccn3C)CC2)cc1C (configuration not stated) | 121.6% |

| Compound | Percent Effect |
| --- | --- |
| Cc1nn(C)c(C)c1CN1CCCC1c1nccc(CN(C)C)n1 (configuration not stated) | 96.16% |
| CN(CCc1ccc2c(c1)CCO2)CC1CCS(=O)(=O)C1 (configuration not stated) | 6.378% |
| COc1ncccc1NC(=O)N1CCCC1c1cc(C)no1 (configuration not stated) | -4.048% |
| COCCN1CC(C(=O)NCc2ccc(C)s2)CC1=O (configuration not stated) | -3.089% |
| Cc1ccsc1CNC(=O)Nc1ccn(CCN2CCOCC2)n1 | -52.79% |
| CS(=O)(=O)NCc1cc2n(n1)CCCN(Cc1cc3ccccc3o1)C2 | 0.8182% |
| Cc1ccccc1CSc1nc(N)cc(N2CCOC(C(N)=O)C2)n1 (configuration not stated) | 17.62% |
| CC(C)CNC(=O)c1ccc(NC(=O)NCC2CC2)cc1Cl | -12.02% |
| CC(C)(C)CN1CCC(c2nnc(Cn3ccnc3)n2C2CC2)CC1 | -15.12% |
| CC1c2ncc(Cn3cccn3)n2CCN1c1ncccn1.O=C(O)C(F)(F)F (configuration not stated) | 86.74% |
| CS(=O)(=O)N1CCO[C@@H]2CN(Cc3ccc(F)cc3)C[C@@H]2C1 | -1.129% |
| CN(C(=O)c1cccc(Cl)c1)C1CCN(c2ccccn2)CC1 | 127.4% |
| Oc1ccccc1CN1CCC(n2cc(-c3ccc(F)cc3)nn2)CC1 | -4.662% |
| COc1cc(-c2cnnc(NCCCOC(C)C)n2)cc(OC)c1OC | 29.72% |
| CS(=O)(=O)NC[C@H]1OC[C@H]2CN(Cc3ccsc3)CC[C@H]21.O=C(O)C(F)(F)F | 114.3% |
| COCC1CC2(CCN(C(=O)c3occc3C)CC2)CN1C(C)C.O=C(O)C(F)(F)F (configuration not stated) | 98.04% |
| CCc1cnc(N)nc1NCCN1CCCCC1 | 1.893% |
| COC(=O)c1ccc(Cl)c(NS(=O)(=O)c2cn(C)cn2)c1 | 1.86% |
| O=C(O)[C@]12CCCN(Cc3ccncc3)[C@@H]1CCN(c1cnccn1)C2 | 15.13% |
| CO[C@H]1C[C@@H](O)C12CCN(C(=O)CCSCc1ccc(F)cc1)CC2 | 11.02% |
| O=C(CN1CCN(c2ncccn2)[C@@H]2CS(=O)(=O)C[C@@H]21)N1CCCCC1 | -9.163% |
| CC(=O)N1CCN(Cc2ccc(C(F)(F)F)c(F)c2)CC(O)C1 (configuration not stated) | -15.55% |
| Cc1nc(Cn2cc(C#N)c(=O)c3ccccc32)no1 | -5.414% |
| CNC(=O)[C@@H](c1ccccc1OC)N1CCC[C@H]1C(=O)NCCN(C)C.Cl.Cl | -2.091% |
| CCCN1CCc2[nH]cnc2C12CCN(C(=O)Cn1ccnc1C)CC2 | -4.185% |
| O=C(O)C(F)(F)F.O=S(=O)(C1CC1)N1C[C@@H]2CN(Cc3cccs3)CCO[C@@H]2C1 | 9.308% |

| Compound | Percent Effect |
| --- | --- |
| CN(C)C(=O)N1Cc2nnn(CC3CC3)c2C(COCC2CC2)C1 (configuration not stated) | 117.2% |
| CO[C@@H]1CCN(c2nnc(C)s2)C[C@@H]1Cc1cccc(C)c1.O=C(O)C(F)(F)F | 98.33% |
| O=C(NCCn1cccc1)c1c(O)cc(F)cc1F | 114.7% |
| COC[C@H]1CCC[C@]12CN(C(=O)NCc1ccccc1)CCO2 | 18.34% |
| CCCN(C)C(=O)c1cc(S(=O)(=O)NCC)ccc1C | -9.376% |
| COCCCN(Cc1cnc(-c2ccccn2)nc1)C1CCN(C)CC1 | 120.4% |
| CNc1nc(C)c(C(=O)NCC(C)(C)N2CCCCC2)s1 | 51.74% |
| O=C(c1ccnc(N2CCOC(c3ccc(Cl)cc3)C2)c1)N1CCCC1 (configuration not stated) | 5.063% |
| O=C(CCc1nccs1)N1CCN(c2ccc(Br)cn2)CC1 | 15.4% |
| COCCN(Cc1ccc(F)cc1Cl)C(=O)c1cnn(C)c1C | -5.759% |
| Cc1nc(C2CCCCC2)sc1C(=O)O | -7.894% |
| COc1ccc(CCCC(=O)N2CCCC(n3cncn3)C2)cc1 (configuration not stated) | -28.74% |
| CC(C1CCN(Cc2cnc(-c3cccs3)nc2)CC1)N(C)C (configuration not stated) | 1.758% |
| CCOCc1cnc2n1CCN(Cc1nc(C)cs1)C2C.O=C(O)C(F)(F)F (configuration not stated) | -1.73% |
| c1ncn(CCNC2CCCN(Cc3noc(C4CC4)n3)C2)n1 (configuration not stated) | 10.95% |
| CC(O)CCN(C)c1nc2ccccc2c(=O)[nH]1 (configuration not stated) | 20.77% |
| CCOc1ccc(C(=O)NS(=O)(=O)c2cncc(Br)c2)cc1OC | -12.86% |
| O=C(CCCc1ccc(Cl)cc1)N1CCN(C(=O)c2ccc[nH]2)CC1 | -0.04512% |
| CN(C)S(=O)(=O)N1CCC(C(O)c2ccc(Cl)cc2)CC1 (configuration not stated) | -7.887% |
| COc1ccc(OC)c(Sc2ncccc2C(=O)NCC2CC2)c1 | 167.1% |
| Cc1cc(-c2ccc(=O)n(CCNC(=O)C3CCCCC3)n2)c(C)o1 | 127.3% |
| CCN(CC)S(=O)(=O)N(C)Cc1ccc2c(c1)OCCO2 | 104.5% |
| Cl.O=C(NC[C@@]1(COc2cnccn2)C[C@@H](O)[C@@H](O)C1)C1CCCC1 | -8.405% |
| Cc1cnc(C(=O)N2CCNCC2C(=O)NCc2ccncc2)cn1 (configuration not stated) | -22.4% |
